Source: PubChem (National Center for Advancing Translational Sciences (NCATS))
The list is not random: actives were taken first. Their share in the collection is about 3%.
Sm TGR block = blocks Schistosoma mansoni thioredoxin glutathione reductase; 3% of 360,000 active; purified TGR, DTNB reduction, TNB absorbance 405 nm; Potency, µM (doses to about 114 µM), for inactives: top-dose activity change, negative = inhibition, most hits filed as inhibitors; Q962Y6; also: nearly all actives have a fitted effect of over 60% in size
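TGR 20 nM + NADPH 100 uM (dispensed conc.), cpd preinc 15 min RT; start with NADPH (500 uM addition) then DTNB (15 mM addition). Kinetic TNB absorbance, 405 nm filter. Four-parameter Hill fit across titration.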
Tb PYK inh = T. brucei pyruvate kinase inhibition; Q57TT1; TbPYK enzyme, Kinase-Glo Plus ATP luminescence, 45 min; Potency, µM (highest dose often 76.8 µM), inactives show at the highest dose activity, negative = inhibition, actives largely listed as inhibitors; 0.12% of 410,000 active; AID 624173; also: nearly all actives have a fitted effect of over 50% in size
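Enzyme and substrate buffer are dispensed first and compound is pin-transferred. ADP at 130 uM final then starts the reaction, which runs 45 min at room temperature. Detection reagent is added for 10 min before luminescence is imaged.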
LmPK inhibitor = blocks Leishmania mexicana pyruvate kinase activity | Potency, µM (series often up to 57.5 µM), for the others: top-dose activity change, negative = inhibition, most hits filed as inhibitors | AID 1721 | 0.37% of 290,000 active | Q27686 | purified LmPK, Kinase-Glo ATP luminescence, 1 h
Target sequence (Q27686 whole entry, looked up): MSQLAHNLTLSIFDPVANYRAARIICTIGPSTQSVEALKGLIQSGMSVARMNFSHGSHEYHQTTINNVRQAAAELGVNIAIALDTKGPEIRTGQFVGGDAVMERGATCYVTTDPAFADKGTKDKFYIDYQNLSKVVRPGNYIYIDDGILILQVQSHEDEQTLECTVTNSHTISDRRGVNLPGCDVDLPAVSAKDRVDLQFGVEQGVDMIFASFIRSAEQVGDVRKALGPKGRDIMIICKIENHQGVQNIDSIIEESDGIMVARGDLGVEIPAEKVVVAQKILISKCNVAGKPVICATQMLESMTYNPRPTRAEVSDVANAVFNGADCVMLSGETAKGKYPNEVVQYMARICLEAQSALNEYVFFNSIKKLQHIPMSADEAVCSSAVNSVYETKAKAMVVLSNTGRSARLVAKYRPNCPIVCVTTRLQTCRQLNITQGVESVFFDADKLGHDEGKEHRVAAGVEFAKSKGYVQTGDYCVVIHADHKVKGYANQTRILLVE
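Purified LmPK (0.1 nM) with 0.5 mM PEP and 0.1 mM ADP in imidazole buffer pH 7.2 with MgCl2/KCl, 1 h at room temperature. ATP formed was read by luciferase luminescence and normalized to no-enzyme and uninhibited controls.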
RE007 growth inh = less growth of the S. pombe RE007 Vpr strain; S. pombe RE007 Vpr strain, BacTiter-Glo ATP luminescence, 24 h; Potency, µM (doses to about 92.2 µM), for the others: at the highest dose activity change, negative = less growth, hits mostly inhibitors; 0.21% of 360,000 active; active = well fitted falling curve with a large enough effect; inconclusive = small, poorly fitted or top-dose-only effect; inactive = no such curve, though single readings can be large or run the other way; also: nearly all actives have a fitted effect of over 50% in size
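Fission yeast strain RE007, carrying one chromosomally integrated HIV-1 vpr copy, was seeded at OD 0.01 in PMG+AL medium with 23 nL pinned compound. After 24 h at 30 °C and 99% humidity, viability was read by BacTiter-Glo luminescence.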
Numbers without * were called inactive; u = inconclusive; x = no result shown; [ ] = another dose, or the depositor's remark. Unless noted, calls follow the shape of the dose curve; as a rule, active = well fitted curve in the direction sought with a large enough effect; inconclusive = small, poorly fitted or top-dose-only effect, or another doubt; inactive = no such curve, though single readings can be large; an effect the other way counts as inactive or inconclusive. % is scaled to controls: 0 for no effect and ±100 for the full control effect; potency is read from the fitted curve at half-maximal effect.

SMILES | Sm TGR block | Tb PYK inh | LmPK inhibitor | RE007 growth inh
O=C(Nc1ccc2oc(-c3cccnc3)nc2c1)c1ccco1 | 50µM* | -3% | -1% | 0%
O=C(Nc1cccnc1)c1ccc(NS(=O)(=O)c2cc([N+](=O)[O-])ccc2Cl)cc1 | 32µM* | 2% | 7% | 0%
COc1ccccc1-c1noc(-c2ccc(NCc3ccco3)c([N+](=O)[O-])c2)n1 | 2% | 4% | x | x
COc1ccc(-c2nc(S(=O)(=O)c3ccc(Cl)cc3)c(N3CCCCCC3)o2)cc1 | 22µM* | 1% | x | x
CCS(=O)(=O)c1nc(S(=O)(=O)c2ccc(Cl)cc2)c(N2CCC3(CC2)OCCO3)s1 | -1% | 2% | 1% | -10%
c1ccc2c(c1)CCN(c1ncnc3nc[nH]c13)C2 | 0% | -9% | -6% | 3%
O=C(Cn1c(=O)ccc2cc(S(=O)(=O)N3CCCC3)ccc21)Nc1ccccc1 | -1% | -6% | x | x
O=S(=O)(Cc1ccco1)Cc1nc(-c2ccc(Cl)cc2)cs1 | -32% | 1% | 4% | -14%
Cc1nc(Cl)sc1C(=O)Nc1ccc(F)cc1 | x | 0% | x | 10%
COc1cccc(C2NC(=O)NC(O)(C(F)(F)F)C2C(=O)c2cccnc2)c1OC (configuration not stated) | 22µM* | 7% | 0% | -10%
O=C(Cn1ncc(Cl)c(Cl)c1=O)N1CCN(Cc2ccccc2)CC1 | 8.9µM* | 1% | 10% | -11%
O=C(CS(=O)(=O)c1ccccc1)NCc1ccccc1 | -10% | 4% | -4% | -3%
CC(=O)CC/C=C(\C)CC/C=C(/C)CC/C=C(\C)CCC=C(C)C | x | 1% | x | x
O=C(COCCOCCOCC(=O)Nc1c(I)cc(I)c(C(=O)O)c1I)Nc1c(I)cc(I)c(C(=O)O)c1I | x | 5% | x | x
O=C(NCc1ccco1)C(c1ccccc1)N(Cc1ccccc1)C(=O)Cn1nnc2ccccc21 (configuration not stated) | -4% | -4% | 4% | 8%
CC(=O)N=c1sc2nc3ccccc3nc2n1N(C(C)=O)C(C)=O | 50µM* | -28% | -2% | -30%
COc1ccc(C2=NN(c3nc(-c4ccccc4)c(CC(=O)O)s3)C(c3ccco3)C2)cc1 (configuration not stated) | 20µM* | -17% | -3% | -5%
O=C1CS/C(=N/N=C/c2ccccc2)N1c1ccc(O)cc1 | 5% | -4% | -4% | 5%
COC(=O)c1nc(NC(=O)C(C)(C)C)n[nH]1 | 32µM* | 2% | -10% | -6%
C(#Cc1ccccc1)C[N+]1(CC#Cc2ccccc2)CCCC1 | -19% | -1% | 2% | -1%
CCC(COC)Oc1cc(NCc2ccccc2)c2ncn(C(C)C)c2c1 (configuration not stated) | 28µM* | -19% | x | -12%
CCCCCCCCCCCC(=O)OCC(O)C1OCC(O)C1O (configuration not stated) | x | 2% | x | x
O=C(O)CCc1ccc(-c2ccccc2)n1CC(=O)Nc1ccccc1C(F)(F)F | 40µM* | -16% | x | x
CCC1CN(C(=O)C2CCN(S(=O)(=O)c3c(C)noc3/C=C/c3ccc(C)cc3)CC2)c2cc(C)ccc2O1 (configuration not stated) | 3% | -2% | x | x
COc1ccc(N(C(=O)Cc2cccs2)C(C(=O)NC2CCCC2)c2ccncc2)cc1OC (configuration not stated) | -3% | 0% | 3% | 5%
SMILES | Sm TGR block | Tb PYK inh | LmPK inhibitor | RE007 growth inh
Cc1oc2ccc(O)c(CN3CCOCC3)c2c1C(=O)Nc1ccc(C(C)C)cc1 | 1% | 2% | x | x
CC(=O)c1ccc(OCC(=O)N2CCCC2c2ccc3c(c2)OCCCO3)cc1 (configuration not stated) | x | 10% | x | 2%
O=C(CNC(=O)c1cccs1)c1ccc(Cl)cc1 | 1% | -6% | -5% | -12%
CCC1=NN2C(=N)/C(=C/c3ccc(OS(=O)(=O)c4ccccc4)cc3)C(=O)N=C2S1 | -4% | 4% | -5% | -3%
O=C(/C=C/Nc1ccc(F)cc1)c1cccs1 | x | -14% | x | -21%
Cc1cn2c(=O)cc(COc3cccc(NC(=O)c4ccc(C(C)(C)C)cc4)c3)nc2s1 | -4% | 6% | x | x
O=C1C=CC(=Nc2ccc3c(c2)Cc2cc(F)ccc2-3)O1 | x | u | x | 3.2µM*
CC[n+]1ccc(/C=C/c2ccc(N(C)C)cc2)c2ccccc21 | -21% | u | 16µM* | 13µM*
Cc1ccc(/C=C/C(=O)OCC(=O)NC(C)c2ccccc2)o1 (configuration not stated) | 35µM* | -12% | x | 3%
O=C(NCc1ccco1)C1CCCCC1 | x | 4% | 0% | 0%
Cc1ccc(NC(=S)NCc2ccccc2)cc1C | x | 2% | x | 4%
O=S(=O)(c1ccccc1)c1nc(-c2ccco2)oc1NCCCn1ccnc1 | 40µM* | -12% | 2% | -4%
O=C(c1ccccc1)c1coc2c1C(=O)c1ccccc1C2=O | -28% | -7% | -5% | u
CC(C)c1ccc(S(=O)(=O)/N=C2/C=C(Sc3ncn[nH]3)C(=O)c3ccccc32)cc1 | 0.28µM* | 14µM* | u | u
c1cc(CNCCc2ccc3c(c2)OCO3)ccn1 | 45µM* | 1% | -1% | 3%
CCc1nnc(NC(=O)CSc2nccn2Cc2ccc(F)cc2)s1 | 7% | 4% | x | x
N=C(N)SCc1ccc(O)c([N+](=O)[O-])c1 | 45µM* | -13% | 8% | -11%
N#CC(C#N)=NNc1ccc(S(=O)(=O)N2CCCC2)cc1 | 20µM* | 1% | 0% | 0%
O=[N+]([O-])c1cccnc1N1CCCNCC1 | 50µM* | -13% | -11% | -10%
Cc1[nH]c2ccccc2c1/C=N/Nc1cccc(C(=O)O)c1 | 45µM* | -12% | -3% | 19%
CC(C)CN1CCC2(CC1)CCN(C(=O)c1csnn1)CC2 | x | 0% | x | x
CCS(=O)(=O)C1=NN2C(=N)/C(=C\c3ccc(OS(=O)(=O)c4ccccc4)cc3)C(=O)N=C2S1 | 45µM* | 0% | 2% | 0%
O=C(O)CCc1ccc(-c2cccs2)n1CC(=O)Nc1ccccc1C(F)(F)F | u | 3% | 2% | -13%
Cc1ccc(-c2nc(CS(=O)CC(=O)NC3CCC(C)CC3)c(C)o2)cc1 (configuration not stated) | 14µM* | -3% | 3% | -7%
CCOc1c(C=C(C#N)C#N)c2ccccc2n1CC | 28µM* | -11% | -1% | -5%
SMILES | Sm TGR block | Tb PYK inh | LmPK inhibitor | RE007 growth inh
COc1ccc(-c2cc(OC)c3c(C)oc(C)c3c(=O)c2)cc1OC | 50µM* | -16% | 1% | -9%
CC(=O)c1ccc(OCc2cc(C(=O)N3CC[C@@H]4CCCC[C@H]4C3)no2)cc1 | 13µM* | 5% | -1% | -5%
COc1ccc(C(=O)N/C(=C\c2ccco2)C(=O)NCc2ccco2)cc1 | 45µM* | 0% | 6% | -2%
O=C(/C=C/c1ccccc1)c1ccc2c(c1)OCCCCO2 | 6% | -15% | u | u
CCOC(=O)N1CCC(=NNS(=O)(=O)c2cccc([N+](=O)[O-])c2)CC1 | 28µM* | 1% | 4% | -13%
O=C(C(Cc1ccccc1)N1C(=O)C2C3C=CC(C3)C2C1=O)N1CCCCC1 (configuration not stated) | 0% | -11% | 8% | 2%
